Reference: PubChem BioAssay
The source made the active and inactive calls.

Assays:
[1] = anti-His antibody binders, primary screen, artefact control for SMM control protein annotation, biochemical, small-molecule microarray, 635 nm fluorescence (AID 1128); details: anti-His Alexa647 antibody binding, higher = more signal;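 further: score merges feature fluorescence with signal-to-noise for each printed compound spot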
[2] = test system: Human papillomavirus type 1a E7 protein (residues 1-88); assay: HPV1a E7 small-molecule binders, primary screen, biochemical, small-molecule microarray, residues 1-88, 635 nm (AID 1129); details: small-molecule microarray binding, fluorescence 635 nm; higher = more signal
[3] = target: Focal adhesion kinase 1 (Homo sapiens) (UniProt Q05397); assay: small-molecule microarray binders of FAK, primary screen, biochemical, 635/667 nm fluorescence, BSA, DTT (AID 1130); details: PTK2 binding, 635 nm fluorescence, higher = more signal;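 further: composite of spot emission at 667 nm and signal to noise over triplicate slides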
[4] = test system: Fibrinogen (Alexa647-labelled); assay: fibrinogen binders on compound microarrays, profiling panel, artefact control for SMM control-protein annotation, biochemical, small-molecule microarray, 635/667 nm fluorescence (AID 1131); details: fibrinogen-A647 binding fluorescence, higher = more signal;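 further: z-score merges 667 nm fluorescence with per-spot signal-to-noise over triplicate slides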
[5] = target: Follistatin (Homo sapiens) (UniProt P19883); assay: follistatin binders on small-molecule microarrays, primary screen, biochemical, small-molecule microarray, 635/667 nm fluorescence (AID 1132); details: FST binding, 635 nm fluorescence, higher = more signal
[6] = target: Fibroblast growth factor 2 (Homo sapiens) (UniProt P09038); assay: FGF2 binders on small-molecule microarrays, primary screen, biochemical, small-molecule microarray, 635/667 nm fluorescence (AID 1133); details: small-molecule microarray binding, FGF2, fluorescence 635/667; higher = more signal
[7] = mitochondrial membrane potential change in A549 cells, profiling panel, cell-based, JC-1 fluorescence, basal, 24 h, 100 nL (AID 1138); details: higher = more signal;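 further: A549 lung adenocarcinoma cells under basal conditions with no added stimulus; test concentration not given here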
Lefty1 = Lefty1 binders on small-molecule microarrays, primary screen, biochemical, small-molecule microarray, 635/667 nm fluorescence (AID 1139); details: small-molecule microarray binding, fluorescence 635/667; higher = more signal
[8] = test system: wheat germ agglutinin (Triticum aestivum), Alexa647-labelled; assay: wheat germ agglutinin binders on compound microarrays, profiling panel, artefact control for SMM control-protein annotation, biochemical, small-molecule microarray, 635/667 nm fluorescence (AID 1140); details: WGA-A647 binding, 635 nm fluorescence, higher = more signal;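 further: score merges 667 nm feature emission with signal to noise over triplicate slides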
[9] = target: Luciferin 4-monooxygenase (Photinus pyralis) (UniProt P08659); assay: firefly luciferase enzyme inhibitors, primary screen, biochemical, luminescence, purified enzyme, 2006 set (AID 1141); details: SteadyGlo luminescence, 30 min, higher = more signal, called active from +8 up or from −8 down;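 further: cell-free assay with purified firefly luciferase at 100 ng per well in PBS; test concentration not given here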
Chain of Luciferin 4-monooxygenase (Photinus pyralis) (P08659 whole entry, looked up): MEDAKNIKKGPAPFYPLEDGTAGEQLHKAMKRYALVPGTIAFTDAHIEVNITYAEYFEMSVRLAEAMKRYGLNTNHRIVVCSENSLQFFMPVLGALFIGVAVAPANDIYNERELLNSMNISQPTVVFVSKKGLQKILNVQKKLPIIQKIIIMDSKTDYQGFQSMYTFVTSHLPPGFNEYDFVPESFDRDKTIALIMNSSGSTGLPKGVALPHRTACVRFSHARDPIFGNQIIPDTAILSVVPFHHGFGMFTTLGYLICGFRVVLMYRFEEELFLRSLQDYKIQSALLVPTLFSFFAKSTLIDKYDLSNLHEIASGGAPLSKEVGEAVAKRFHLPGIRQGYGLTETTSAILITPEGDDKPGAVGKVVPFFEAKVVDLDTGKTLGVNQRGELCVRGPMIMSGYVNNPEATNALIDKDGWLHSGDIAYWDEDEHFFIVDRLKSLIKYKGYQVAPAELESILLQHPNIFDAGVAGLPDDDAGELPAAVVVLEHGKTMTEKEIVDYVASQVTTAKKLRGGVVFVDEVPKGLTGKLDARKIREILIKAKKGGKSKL

Chain of Focal adhesion kinase 1 (Homo sapiens) (Q05397 whole entry, looked up): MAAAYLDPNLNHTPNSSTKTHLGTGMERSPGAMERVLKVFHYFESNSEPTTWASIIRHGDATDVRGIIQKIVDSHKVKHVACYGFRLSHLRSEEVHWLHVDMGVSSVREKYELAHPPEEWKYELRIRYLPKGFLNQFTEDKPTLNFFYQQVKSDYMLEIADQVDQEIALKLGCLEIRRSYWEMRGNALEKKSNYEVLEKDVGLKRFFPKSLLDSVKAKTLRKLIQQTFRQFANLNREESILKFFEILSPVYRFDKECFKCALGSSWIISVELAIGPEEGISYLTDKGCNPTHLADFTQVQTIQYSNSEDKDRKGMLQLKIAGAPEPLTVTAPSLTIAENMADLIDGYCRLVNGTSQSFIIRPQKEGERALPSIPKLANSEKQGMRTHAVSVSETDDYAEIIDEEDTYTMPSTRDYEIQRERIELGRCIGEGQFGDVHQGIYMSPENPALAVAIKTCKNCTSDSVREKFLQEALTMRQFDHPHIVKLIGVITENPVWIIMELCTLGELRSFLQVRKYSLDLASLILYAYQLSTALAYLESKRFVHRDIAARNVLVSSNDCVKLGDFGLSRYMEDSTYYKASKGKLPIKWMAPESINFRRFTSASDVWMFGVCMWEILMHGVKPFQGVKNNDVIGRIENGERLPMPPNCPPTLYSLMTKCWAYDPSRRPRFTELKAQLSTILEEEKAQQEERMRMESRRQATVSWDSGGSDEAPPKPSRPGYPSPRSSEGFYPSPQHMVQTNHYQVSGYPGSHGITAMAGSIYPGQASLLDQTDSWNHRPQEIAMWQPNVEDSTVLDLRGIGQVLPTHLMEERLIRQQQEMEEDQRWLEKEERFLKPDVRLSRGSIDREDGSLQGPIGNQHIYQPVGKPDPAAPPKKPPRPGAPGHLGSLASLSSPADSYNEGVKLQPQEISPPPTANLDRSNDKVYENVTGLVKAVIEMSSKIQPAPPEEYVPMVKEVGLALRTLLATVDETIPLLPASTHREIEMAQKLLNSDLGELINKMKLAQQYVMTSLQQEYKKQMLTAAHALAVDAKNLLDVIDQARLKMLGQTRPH
Chain of Follistatin (Homo sapiens) (P19883 whole entry, looked up): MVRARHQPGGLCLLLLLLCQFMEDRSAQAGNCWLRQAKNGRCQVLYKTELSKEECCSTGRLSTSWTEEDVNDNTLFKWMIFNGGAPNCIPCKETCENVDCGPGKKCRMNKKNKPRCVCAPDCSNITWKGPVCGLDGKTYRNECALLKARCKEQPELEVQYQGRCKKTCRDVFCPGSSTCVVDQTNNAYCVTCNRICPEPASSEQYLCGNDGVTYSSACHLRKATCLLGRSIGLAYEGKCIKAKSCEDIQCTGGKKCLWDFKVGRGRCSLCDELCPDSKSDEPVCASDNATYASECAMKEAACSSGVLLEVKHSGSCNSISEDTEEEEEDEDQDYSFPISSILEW
Chain of Fibroblast growth factor 2 (Homo sapiens) (P09038 whole entry, looked up): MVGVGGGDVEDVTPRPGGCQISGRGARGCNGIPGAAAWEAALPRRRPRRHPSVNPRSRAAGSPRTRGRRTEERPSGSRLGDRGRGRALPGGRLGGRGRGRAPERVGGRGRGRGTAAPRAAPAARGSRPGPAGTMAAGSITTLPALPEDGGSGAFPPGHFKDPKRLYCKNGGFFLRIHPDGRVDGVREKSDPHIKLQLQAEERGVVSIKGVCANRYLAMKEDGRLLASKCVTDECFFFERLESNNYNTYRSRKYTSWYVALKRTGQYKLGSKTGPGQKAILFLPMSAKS

| SMILES | composite z-score [1] | composite z-score [2] | composite z-score [3] | composite z-score [4] | composite z-score [5] | composite z-score [6] | z-score [7] | composite z-score (Lefty1) | composite z-score [8] | z-score [9] |
| --- | --- | --- | --- | --- | --- | --- | --- | --- | --- | --- |
| CCOC(=O)C1=C[C@@H](c2ccccc2)N(S(=O)(=O)c2ccc(C)cc2)[C@H]1c1ccccc1 | 0.421 | 0.574 | 0.681 | -0.276 | 0.379 | 0.466 | 1.47 | 0.543 | 0.197 | 1.94 (inactive) |
| COCCCNC(=O)[C@@]1(Sc2ccc(C)cc2)CC(=O)N(Cc2ccccc2Cl)[C@@H]1c1ccc(CO)cc1I | 1.32 | -0.943 | 0.345 | -1.49 | -0.242 | -0.765 | 0.919 | -0.959 | -0.691 | -0.181 (inactive) |
| COc1cccc(/C=C(\C#N)C(=O)Nc2c(C)n(C)n(-c3ccccc3)c2=O)c1 | 0.352 | 0.0072 | 0.268 | 0.85 | 0.346 | 0.365 | 0.697 | 0.363 | 0.713 | 0.109 (inactive) |
| COc1ccc([Si](C)(C)[C@@H]2[C@@H](CC(=O)N3Cc4ccccc4C[C@H]3CO)O[C@]3(C(=O)N(c4ccccc4)c4ccccc43)[C@H]2C)cc1 | 2.39 | 0.957 | 0.983 | 0.813 | 1.36 | 1.46 | 0.277 | 1.04 | 1.53 | 0.348 (inactive) |
| C=C(CCCC)C(=O)CC[C@H](OC(C)=O)c1ccc(OCCO)cc1 | 1.45 | -0.957 | 0.0145 | 0.431 | -0.243 | -0.271 | 0.208 | 0.108 | 0.359 | -0.66 (inactive) |
| COCCOC(=O)N1C(=O)[C@@]2(c3cc(C#CC4(O)CCCCCC4)ccc31)[C@H](C(=O)N1CCN(c3ncccn3)CC1)[C@H]1C(=O)O[C@H](c3ccccc3)[C@H](c3ccccc3)N1[C@@H]2c1ccccc1OCCO | 1.29 | 1.18 | 1.1 | 0.821 | 1.28 | 1.37 | -1.04 | 0.883 | 0.321 | -0.348 (inactive) |
| COC(=O)[C@@]1(Cc2ccccc2)[C@H]2c3cc(C(=O)N(C)C)n(CCn4cc([N+](=O)[O-])nc4C)c3C[C@H]2CN1C(=O)c1ccccc1 | 0.735 | 0.858 | 1.39 | 0.989 | 0.387 | -0.163 | -0.22 | 0.216 | 1.1 | -0.0637 (inactive) |
| COc1ccc(C#Cc2ccc3c(c2)[C@]2(C(=O)N3)[C@H](C(=O)Nc3nc4ccccc4s3)[C@H]3C(=O)O[C@H](c4ccccc4)[C@H](c4ccccc4)N3[C@@H]2c2ccccc2OCCO)cc1 | 0.395 | 1.1 | 0.446 | 0.969 | 1.16 | 0.0821 | -1.98 | 0.262 | 0.371 | -0.364 (inactive) |
| COC(=O)[C@@]1(Cc2ccccc2)[C@H]2c3cc(C(=O)N4CCCC4)n(CCSCCO)c3C[C@H]2CN1C(=O)c1ccccc1 | 2.38 | 1.21 | 0.776 | 0.975 | 0.337 | 0.101 | 0.451 | 0.0341 | 0.844 | 0.103 (inactive) |
| CC1CC/C=C\[C@H]2OC34C=CCN(C(C)(C)C)C(=O)[C@H]3N(C(CO)C(C)C)C(=O)[C@@H]4C2C(=O)O1 (stereo not given in full) | -0.0256 | -0.181 | 0.102 | -1.26 | 0.276 | 0.365 | -0.428 | 0.659 | -0.324 | -0.0671 (inactive) |
| COCCOC(=O)N1C(=O)[C@@]2(c3cc(C#CCCO)ccc31)[C@H](C(=O)N1CCCCCCC1)[C@H]1C(=O)O[C@H](c3ccccc3)[C@H](c3ccccc3)N1[C@@H]2c1ccccc1OCCO | 0.573 | 1.19 | 0.686 | 0.885 | 1.45 | 0.819 | -0.971 | 1.41 | 1.25 | -1.29 (inactive) |
| O=c1cccc(-c2ccco2)o1 | 0.645 | 0.471 | 0.082 | 0.476 | 1.3 | 0.879 | -0.262 | 1.02 | 0.138 | 0.405 (inactive) |
| CC(=O)NCCCC[C@@H]1NC(=O)[C@@H]2C[C@H](C(=O)NCCCCCCN)[C@H](c3cccc(OCCO)c3)N2C1=O | 1.86 | 0.286 | 0.367 | 1.01 | 0.382 | -0.0704 | 0.266 | -0.555 | 1.11 | -0.352 (inactive) |
| CN(C)CCCC[C@@H]1NC(=O)[C@@H]2C[C@H](C(=O)O)[C@H](c3cccc(OCCO)c3)N2C1=O | 1.22 | -0.544 | -0.335 | 0.438 | 0.072 | 1.17 | 0.0092 | -0.528 | -0.138 | -0.836 (inactive) |
| CCCC=C(CCC)[C@@H](NS(=O)(=O)c1cccc2cccnc12)c1ccc(-c2ccccc2)cc1 | 0.187 | 1.19 | 0.638 | 0.98 | 0.964 | 0.512 | 1.03 | 1.11 | 0.745 | 2.06 (inactive) |
| CCCNC(=O)[C@@]1(C)c2ccccc2C(=O)N(Cc2ccccc2)[C@H]1c1ccc(CO)cc1 | 1.8 | 0.0323 | 1.28 | -0.872 | -0.571 | -0.258 | 1.03 | -0.975 | -0.231 | -1.18 (inactive) |
| CCOC(=O)C=Cc1cc(F)ccc1O | 0.354 | -0.166 | 0.727 | -0.333 | 0.0875 | 0.0013 | -1.8 | -0.471 | 0.0203 | 0.701 (inactive) |
| CO[C@H]1O[C@H](CO)[C@@H](OC(=O)Nc2ccc(C#N)cc2)[C@@H]2OC(=O)[C@H](Cc3cccc(Br)c3)C/C=C/C[C@@H](Cc3cccc(Br)c3)C(=O)O[C@@H]12 | 1.26 | 0.776 | -0.611 | 0.448 | 1.2 | 0.707 | 1.39 | 1.13 | 0.655 | 0.782 (inactive) |
| C[C@@]12COC[C@]13C=C(Br)[C@H](C2)[C@@]1(CO1)C3=O | 0.0359 | -1.59 | -0.306 | -0.376 | -0.222 | -0.757 | 1.02 | -0.0487 | -0.388 | 0.198 (inactive) |
| C=CCC(OC(C)=O)[C@@H]1[C@@H](N(Cc2cccc3ccccc23)C(=O)c2cccc3ccccc23)c2cc(OCCCO)ccc2N1C(=O)c1ccc2ccccc2c1 (stereo not given in full) | 0.279 | 0.18 | -0.0836 | 0.0439 | 1.14 | 0.061 | -0.348 | 0.11 | -0.223 | 1.48 (inactive) |
| COC(=O)[C@@]1(Cc2ccc(F)cc2)[C@H]2c3cc(C(=O)N4CCCC4)n(C)c3C[C@H]2CN1C(=O)c1ccccc1 | 2.46 | 1.23 | 0.746 | 0.422 | 0.253 | -0.325 | 0.312 | -0.983 | 0.0993 | 0.745 (inactive) |
| [N-]=[N+]=NCc1ccccc1[C@@H]1OC(c2ccc(OCCCO)cc2)=N[C@]1(Cc1ccccc1N=[N+]=[N-])C(=O)NCCN1CCOCC1 | 1.37 | 1.25 | 0.535 | 0.983 | 1.39 | 0.893 | 2.23 | 0.54 | 0.445 | -2.82 (inactive) |
| CC(C)c1ccc(NN2C(C(O)Cc3ccccc3)C=CC3C(=O)N(c4ccccc4)C(=O)C32)cc1 (stereo not given) | 0.829 | 1.11 | 1.16 | 0.958 | 1.28 | -0.0551 | -1.24 | 0.441 | 0.797 | -0.959 (inactive) |
| COC(=O)[C@@]1(Cc2ccc(OC)cc2)[C@H]2c3cc(C(=O)N4CCCC4)n(Cc4cc(C)n(C)n4)c3C[C@H]2CN1C(=O)c1ccccc1 | 1.58 | 1.17 | 2.74 | 1.05 | -0.326 | -0.622 | 1.16 | -0.801 | 1.33 | 0.769 (inactive) |
| C[C@]1(C(=O)NCCN2CCOCC2)c2ccccc2C(=O)N(Cc2cc(F)cc(C(F)(F)F)c2)[C@H]1c1ccc(CO)cc1 | 3.12 | 0.917 | 0.746 | 0.91 | 0.89 | -0.0787 | 0.815 | 0.443 | 0.294 | 1.05 (inactive) |
